KDM5B inhibitor – Primary screen for KDM5B Histone Demethylases FDH-coupled qHTS; Lysine-specific demethylase 5B (Homo sapiens), Q9UGL1; Potency, µM (top dose mostly 57.7 µM), hits mostly inhibitors; 220,000 tested, 2.6% active; KDM5B demethylase, FDH-coupled NADH fluorescence (FDH is formaldehyde dehydrogenase); active means well fitted inhibition curve with a large enough effect; further: 0% is about no effect; nearly all actives have a fitted effect of over 70% in size
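KDM5BΔAP (200 nM final) in 50 mM HEPES pH 7.5, 0.01% Tween-20 was preincubated 10 min at RT with compound over a concentration range. Substrate mix (H3K4me3 12.5 µM, α-KG 25 µM, Fe²⁺, ascorbate, NAD⁺, FDH) was added, and NADH fluorescence change over 30 min gave dose-response curves.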
* marks the source's active call; other numbers are inactive results; i = inactive; [ ] = dose if it differs, or a comment. Only a selection was taken, and hits are over-represented in it overall. Potency means the concentration at half of the fitted maximal effect.

SMILES | KDM5B inhibitor
O=C(NCC1Cn2cccc2C(=O)N1Cc1ccccc1)c1ccsc1 (stereo not given) | i
O=C(NCCNC(=O)c1cc2ccccc2[nH]1)c1ccccn1 | i
Cc1ccccc1NC(=O)CCn1cnc2onc(-c3ccc(F)cc3)c2c1=O | i
N#Cc1c(N)nc2c(c1-c1cccc(F)c1)CCCC2 | i
Cc1cc(C)n2ncc(C(=O)NCc3cc4n(n3)CCN(C(=O)N(C)C)C4)c2n1 | 32µM*
O=C(Nc1cccc(C(F)(F)F)c1)C(=Cc1cccc(Oc2ccccc2)c1)C(=O)Nc1cccc(C(F)(F)F)c1 | i
CCCCc1ncc(CN2CCCC(c3cccc(C(=O)O)c3)C2)[nH]1 (stereo not given) | i
COc1ccc(CSc2nc3ncccc3[nH]2)cc1 | i
Cc1cccc(-n2nc(-c3c(C)nc4scc(CC(=O)N5CCOCC5)n4c3=O)cc2C)c1 | 28µM*
Cc1cccc(OCC(=O)NCc2nnc3ccc(-c4ccc(F)cc4)nn23)c1 | 35µM*
COc1ccccc1-c1cc(NCc2ccncc2)c2onc(C)c2n1 | 28µM*
Cc1cnc(CC2CCN(C(=O)Cc3cccnc3)CC2)n1Cc1ccc(F)cc1 | i
CN(c1ccccc1)c1ccc2c(n1)CN(Cc1ccc(F)cc1)C(=O)CO2 | 32µM*
COCCN1C(=O)[C@@H]2C[C@@H](CN2CC2CC2)Oc2ccccc21 | i
CC(C)=CC1C(C(=O)N(C)CC(=O)NC(C)C)C1(C)C (stereo not given) | i
Cc1cccc(-n2nc(-c3c(C)nc4scc(CC(=O)NC5CCCCC5)n4c3=O)cc2C)c1C | 25µM*
CC1(C(=O)NC2CCOCC2)CCCc2cnc(NCc3ccccc3)nc21 (stereo not given) | 40µM*
CCOC(=O)Cc1ccc(NC(=O)N2CCN(Cc3nccn3C)CC2)cc1 | i
Clc1cccc(CN2CCOC[C@H](Oc3ccccc3)C2)c1 | i
C=CCNC(=O)c1ccnc2[nH]ccc12 | 126µM*
O=S(=O)(c1cccs1)N1CCc2nc(C3CC3)nc(-c3ccc(Cl)cc3)c2C1 | i
Cc1oc2cc(OC(C)C)ccc2c(=O)c1-c1ccc2c(c1)OCCO2 | i
Cc1cn2nc(C(=O)NCc3cccc(C(F)(F)F)c3)cc2c(=O)[nH]1 | i
Cc1ccccc1NC(=O)COC(=O)c1nn(-c2ccccc2)c(=O)c2ccccc12 | i
Cn1cnc2cc(-c3ccc(F)cc3)cc(C(=O)NCCc3ccccn3)c21 | 28µM*
SMILES | KDM5B inhibitor
CC(C)(C)NS(=O)(=O)c1ccccc1-c1nc(N)nc2c1CCC2 | 22µM*
Cc1nc(CC(=O)N2CCCC(c3ccc(C(=O)O)cc3)C2)cs1 (stereo not given) | i
CC(C)CN1CCC(NC(=O)N(C)Cc2ccc(C(F)(F)F)cc2)CC1 | i
N#Cc1ccc(Cn2cnc3c(Cl)cc(Cl)cc3c2=O)cc1 | i
Cn1c(CNC(=O)C2(C)CCCCC(=O)N2)nc2ccccc21 (stereo not given) | i
O=C1COc2ccc(-c3ccc(F)cc3)nc2CN1 | i
Cn1c(=O)c2c(nc(Cl)n2Cc2nc(-c3ccc(F)cc3)no2)n(C)c1=O | i
N#Cc1cccc(NC(=O)N[C@H]2[C@H](O)[C@@H](N3CCC(Cc4ccccc4)CC3)[C@@H]3OC[C@H]2O3)c1 | i
N#Cc1cccc(CN[C@H]2CO[C@H]3[C@@H]2OC[C@H]3OC(=O)Nc2ccc(Oc3ccccc3)cc2)c1 | i
C=CCN(C)C(=O)[C@@H]1Cc2cn(Cc3nccn3C)c3cccc(c23)[C@H](CC(C)C)N1 | i
CCCCN1C(=O)c2ccccc2C(C(=O)Nc2cccc(NC(C)=O)c2)C12CCCC2 (stereo not given) | i
O=C(COc1ccccc1-n1cnnc1)NC1CCCc2c1[nH]c1ccccc21 (stereo not given) | i
COc1ccc(Nc2cnc3ccc(-c4cccc(CO)c4)nn23)cc1 | i
CN1CCCN(C(=O)CCc2ccccc2)c2ccccc21 | i
COc1ccc(-c2cc(N3CCN(C(=O)c4cccc(C#N)c4)CC3)n[nH]2)cc1 | i
CCC(CC)NC(=O)COC(=O)c1ccc2nc(C)c(C)nc2c1 | i
COCCNC(=O)[C@@H]1C[C@@H](c2ccc(F)cc2)N([S+](=O)([O-])c2ccccc2)C1 | i
CN(C)c1cc(=O)c2ccnc(-c3cccc(C(F)(F)F)c3)c2o1 | i
Cc1c(C(=O)N2CCC(C)CC2)c(S(=O)(=O)Nc2ccc(OC(F)(F)F)cc2)c(C)n1C | i
COCCNS(=O)(=O)c1cc(C(=O)O)cc(-c2ccc(N(C)C)nc2)c1 | i
CC(O)CSc1nc2c(c(=O)[nH]c(=O)n2C)n1CCc1ccccc1 (stereo not given) | i
O=C(Nc1cc(Cl)cc(Cl)c1)c1ccc2ccccc2n1 | i
O=C(c1cccc(Cl)c1)N1CCN(CCc2ccccn2)CC1 | i[11.5 µM]
c1cnn(CCC2CCN(c3ncncn3)CC2)c1 | i
COc1cccc(C(=O)NCC2CCCN(Cc3ccc(Cl)cc3)C2)c1OC (stereo not given) | i
O=C(NCCO)c1cc2ccccc2[nH]1 | i

High-throughput results as filed in PubChem BioAssay.
